The results in this text go back to PubChem BioAssay (EPA / NIEHS).

The source made the active and inactive calls. How the source made its calls: active means hit-call score of the fitted dose curve at least 0.9, where 1 is the maximum; inactive means score below 0.9.

Chain of Paired box protein Pax-6 (Homo sapiens) (P26367 whole entry, looked up): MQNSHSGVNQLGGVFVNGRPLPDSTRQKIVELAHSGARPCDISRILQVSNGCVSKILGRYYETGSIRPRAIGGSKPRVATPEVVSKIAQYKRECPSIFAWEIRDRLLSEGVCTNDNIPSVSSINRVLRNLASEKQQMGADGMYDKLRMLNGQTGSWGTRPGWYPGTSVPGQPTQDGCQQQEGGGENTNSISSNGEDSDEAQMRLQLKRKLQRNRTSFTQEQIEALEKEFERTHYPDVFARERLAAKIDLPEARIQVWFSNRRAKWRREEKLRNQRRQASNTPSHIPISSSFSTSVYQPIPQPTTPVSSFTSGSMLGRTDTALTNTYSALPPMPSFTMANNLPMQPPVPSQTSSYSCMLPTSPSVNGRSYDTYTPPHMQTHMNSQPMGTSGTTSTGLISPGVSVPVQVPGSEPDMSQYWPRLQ

System in the first assay: not listed separately
The experiment in a line: ATG_MRE_CIS: Attagene CIS-FACTORIAL HepG2 Assay for human Metal Responsive Element (MRE) (AID 2282954). Particulars: HepG2 MRE cis-reporter transcription, Attagene multiplex; actives raise or lower the signal. Summed up: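 Step one: transfect HepG2 with cis-regulated reporter units. Step two: dose 24 h. Step three: isolate RNA, RT-PCR, 6-FAM label, HpaI digest, capillary electrophoresis. Fit bidirectionally to DMSO.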
On to `C=CC(=O)NC(C)(C)CS(=O)(=O)O`, for which the result was inactive.
Regarding `O=C1CCCC(=O)O1`, the outcome was inactive.
Take `Cc1c(C)c([N+](=O)[O-])c(C(C)(C)C)c([N+](=O)[O-])c1C`: the compound was classed as inactive.
For the compound `CCOc1ccc(N)c([N+](=O)[O-])c1`, the result was inactive.
`CCOC(=O)Cc1cccc2ccccc12`: the compound was called inactive.
On the same count and under the same terms, for `COC=O` the value was “inactive”; for `C[C@]12C=CC(=O)C=C1CC[C@@H]1[C@@H]2[C@@H](O)C[C@@]2(C)[C@H]1CC[C@]2(O)C(=O)CO`, “inactive”; for `CCC(C)OC(=O)c1ccc(O)cc1` (stereo not drawn), “inactive”.
Take `CC1=CC[C@H]2C[C@@H]1C2(C)C`: the result was inactive.
In the case of `N#[N+]c1ccc2c(S(=O)(=O)[O-])cccc2c1O`, the call was inactive.
The same measure, in the same setting: for `Cc1cc(C)c(C)c(O)c1` the value was “inactive”; for `CCCCCCC1(C)CCC(=O)O1` (stereo not drawn), “inactive”.
For the compound `Cc1cccc(C(=O)O)c1`, the outcome was inactive.
A word on the AC50: it is the concentration at which the activity in the assay is half-maximal. Regarding `C=CC(C)(CCC=C(C)C)OC(=O)CC(C)C` (stereo not drawn), the AC50 is 148 µM (active).
Take `CC/C=C\CCOC(=O)CCCCC`: the result was inactive.
Still for that read-out and setting: for `O=S1(=O)OC(c2ccc(O)cc2)(c2ccc(O)cc2)c2ccccc21` the value was “inactive”.
For the compound `O=C1C(N(CO)C(=O)NCO)N(CO)C(=O)N1CO` (stereo not drawn), the call was inactive.
`CC(CC=O)c1ccccc1` (stereo not drawn): the AC50 is 104 µM (active).
Regarding `CC(C)CCCC(C)CC=O` (stereo not drawn), the compound was called inactive.
Same read-out and setting: for `CCN(Cc1cccc(S(=O)(=O)O)c1)c1ccc(C(=C2C=CC(=[N+](CC)Cc3cccc(S(=O)(=O)[O-])c3)C=C2)c2ccccc2)cc1` the value was “inactive”; for `CCO[Si](CCCN=C=O)(OCC)OCC`, “inactive”.
Take `O=S(=O)(Oc1ccc(Cl)cc1Cl)c1ccccc1`: the AC50 is 32.8 µM (active).
Turning to `Cc1ccc(C(C)(C)C)cc1`, the compound was called inactive.
Consider `ON(Cc1ccccc1)Cc1ccccc1`, for which the result was inactive.
On to `CC1=CC[C@H](C(C)C)C=C1`, for which the AC50 is 66.3 µM (active).
Turning to `CC(C)=CCC[C@H](C)CCO`, the outcome was inactive.
In the case of `COC(=O)c1c(C)cc(O)c(C)c1O`, the compound was called inactive.
Still for that read-out and setting: to `CCC(C)(C)C1CCCCC1OC(C)=O` (stereo not drawn) belongs “inactive”; to `N#CCc1ccc(Cl)cc1Cl`, “inactive”.
As to `O=CN1CCCCC1`, the outcome was inactive.
`CCN(CC#N)c1cccc(C)c1`: the compound was classed as inactive.
As for `CC(=O)OCc1ccco1`, the compound was classed as inactive.
With `CC(C)(C)C(=O)CCc1ccc(Cl)cc1`, the outcome was inactive.
Consider `NC(=O)OCC(COC(N)=O)c1ccccc1`, for which the compound was called inactive.
As to `COC(=O)/C=C\C(=O)O`, the result was inactive.
The same measure, in the same setting: for `C1=Cc2ccccc2C1` the value was “inactive”.
Turning to `CCCCC/C=C\C/C=C\CCCCCCCC(=O)OC`, the result was inactive.
On the same count and under the same terms, for `O=C1CCC(=O)N1Cl` the value was “inactive”; for `C=C(C)[C@H]1CC=C(C)CC1`, “inactive”.
Regarding `N[C@H]1C(O)O[C@H](CO)[C@H](O)[C@@H]1O` (stereo partly drawn), the result was inactive.

System in the next assay: not listed separately
The experiment in a line: ATG_PBREM_CIS: Attagene CIS-FACTORIAL HepG2 Assay for human Phenobarbital-responsive Enhancer Module (PBREM) (AID 2282955). Particulars: HepG2 PBREM cis-reporter, Attagene multiplexed transcription; actives raise or lower the signal. Summed up: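 Multiplexed cis-reporter readout in human hepatoma HepG2 cells; PBREM-regulated transcript quantified after 24 h exposure by fluorescent RT-PCR fragment analysis. Signal changes up or down fitted relative to DMSO.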
For `C=CC(=O)NC(C)(C)CS(=O)(=O)O`, the outcome was inactive.
On the same count and under the same terms, to `O=C1CCCC(=O)O1` belongs “inactive”.
As for `CCOc1ccc(N)c([N+](=O)[O-])c1`, the result was inactive.
With `CCOC(=O)Cc1cccc2ccccc12`, the outcome was inactive.
`COC=O`: the outcome was inactive.
For `C[C@]12C=CC(=O)C=C1CC[C@@H]1[C@@H]2[C@@H](O)C[C@@]2(C)[C@H]1CC[C@]2(O)C(=O)CO`, the result was inactive.
Take `CCC(C)OC(=O)c1ccc(O)cc1` (stereo not drawn): the result was inactive.
The same measure, in the same setting: for `N#[N+]c1ccc2c(S(=O)(=O)[O-])cccc2c1O` the value was “inactive”.
In the case of `CCCCCCC1(C)CCC(=O)O1` (stereo not drawn), the result was inactive.
Same read-out and setting: for `Cc1cccc(C(=O)O)c1` the value was “inactive”; for `C=CC(C)(CCC=C(C)C)OC(=O)CC(C)C` (stereo not drawn), “inactive”; for `CC/C=C\CCOC(=O)CCCCC`, “inactive”.
On to `O=S1(=O)OC(c2ccc(O)cc2)(c2ccc(O)cc2)c2ccccc21`, for which the outcome was inactive.
In the case of `O=C1C(N(CO)C(=O)NCO)N(CO)C(=O)N1CO` (stereo not drawn), the result was inactive.
Still for that read-out and setting: to `CC(CC=O)c1ccccc1` (stereo not drawn) belongs “inactive”; to `CCN(Cc1cccc(S(=O)(=O)O)c1)c1ccc(C(=C2C=CC(=[N+](CC)Cc3cccc(S(=O)(=O)[O-])c3)C=C2)c2ccccc2)cc1`, “inactive”; to `CCO[Si](CCCN=C=O)(OCC)OCC`, “inactive”.
For the compound `O=S(=O)(Oc1ccc(Cl)cc1Cl)c1ccccc1`, the AC50 is 7.97 µM (active).
As for `Cc1ccc(C(C)(C)C)cc1`, the result was inactive.
Still for that read-out and setting: to `ON(Cc1ccccc1)Cc1ccccc1` belongs “inactive”; to `CC1=CC[C@H](C(C)C)C=C1`, “inactive”.
The same measure, in the same setting: for `COC(=O)c1c(C)cc(O)c(C)c1O` the value was “inactive”; for `CCC(C)(C)C1CCCCC1OC(C)=O` (stereo not drawn), “inactive”.
With `N#CCc1ccc(Cl)cc1Cl`, the outcome was inactive.
The same measure, in the same setting: for `O=CN1CCCCC1` the value was “inactive”; for `CC(=O)OCc1ccco1`, “inactive”; for `NC(=O)OCC(COC(N)=O)c1ccccc1`, “inactive”.
`COC(=O)/C=C\C(=O)O`: the outcome was inactive.
Take `C1=Cc2ccccc2C1`: the result was inactive.
For the compound `CCCCC/C=C\C/C=C\CCCCCCCC(=O)OC`, the outcome was inactive.
On to `O=C1CCC(=O)N1Cl`, for which the result was inactive.
Take `C=C(C)[C@H]1CC=C(C)CC1`: the outcome was inactive.
On the same count and under the same terms, for `N[C@H]1C(O)O[C@H](CO)[C@H](O)[C@@H]1O` (stereo partly drawn) the value was “inactive”.

A further assay concerns the target Paired box protein Pax-6 (Homo sapiens) (UniProt P26367). The experiment in a line: ATG_Pax6_CIS: Attagene CIS-FACTORIAL HepG2 Assay for human Paired Box 6 (PAX6) (AID 2282956). Particulars: HepG2 CIS-FACTORIAL PAX6 reporter transcription, RNA readout; actives raise or lower the signal. The gist of the method:
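After twenty-four hours of chemical exposure, transfected HepG2 cells are harvested for RNA. Cis-promoter reporter transcripts are amplified, fluorescently labelled and sized by capillary electrophoresis, with gain and loss of signal scored against DMSO.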
`C=CC(=O)NC(C)(C)CS(=O)(=O)O`: the call was inactive.
Same read-out and setting: to `O=C1CCCC(=O)O1` belongs “inactive”.
On the same count and under the same terms, for `Cc1c(C)c([N+](=O)[O-])c(C(C)(C)C)c([N+](=O)[O-])c1C` the value was “inactive”; for `CCOc1ccc(N)c([N+](=O)[O-])c1`, “inactive”.
Still for that read-out and setting: to `CCOC(=O)Cc1cccc2ccccc12` belongs “inactive”.
On to `COC=O`, for which the outcome was inactive.
The same measure, in the same setting: for `C[C@]12C=CC(=O)C=C1CC[C@@H]1[C@@H]2[C@@H](O)C[C@@]2(C)[C@H]1CC[C@]2(O)C(=O)CO` the value was “inactive”.
Still for that read-out and setting: to `CCC(C)OC(=O)c1ccc(O)cc1` (stereo not drawn) belongs “inactive”.
The same measure, in the same setting: to `CC1=CC[C@H]2C[C@@H]1C2(C)C` belongs “inactive”; to `N#[N+]c1ccc2c(S(=O)(=O)[O-])cccc2c1O`, “inactive”.
On to `Cc1cc(C)c(C)c(O)c1`, for which the call was inactive.
Consider `CCCCCCC1(C)CCC(=O)O1` (stereo not drawn), for which the result was inactive.
Same read-out and setting: to `Cc1cccc(C(=O)O)c1` belongs “inactive”; to `C=CC(C)(CCC=C(C)C)OC(=O)CC(C)C` (stereo not drawn), “inactive”; to `CC/C=C\CCOC(=O)CCCCC`, “inactive”.
`O=S1(=O)OC(c2ccc(O)cc2)(c2ccc(O)cc2)c2ccccc21`: the compound was classed as inactive.
Turning to `O=C1C(N(CO)C(=O)NCO)N(CO)C(=O)N1CO` (stereo not drawn), the compound was classed as inactive.
Still for that read-out and setting: for `CC(CC=O)c1ccccc1` (stereo not drawn) the value was “inactive”; for `CC(C)CCCC(C)CC=O` (stereo not drawn), “inactive”; for `CCN(Cc1cccc(S(=O)(=O)O)c1)c1ccc(C(=C2C=CC(=[N+](CC)Cc3cccc(S(=O)(=O)[O-])c3)C=C2)c2ccccc2)cc1`, “inactive”.
The same measure, in the same setting: for `CCO[Si](CCCN=C=O)(OCC)OCC` the value was “inactive”.
As to `O=S(=O)(Oc1ccc(Cl)cc1Cl)c1ccccc1`, the outcome was inactive.
Same read-out and setting: for `Cc1ccc(C(C)(C)C)cc1` the value was “inactive”; for `ON(Cc1ccccc1)Cc1ccccc1`, “inactive”.
On to `CC1=CC[C@H](C(C)C)C=C1`, for which the call was inactive.
Take `CC(C)=CCC[C@H](C)CCO`: the compound was classed as inactive.
Same read-out and setting: to `COC(=O)c1c(C)cc(O)c(C)c1O` belongs “inactive”; to `CCC(C)(C)C1CCCCC1OC(C)=O` (stereo not drawn), “inactive”.
The same measure, in the same setting: for `N#CCc1ccc(Cl)cc1Cl` the value was “inactive”; for `O=CN1CCCCC1`, “inactive”; for `CCN(CC#N)c1cccc(C)c1`, “inactive”.
With `CC(=O)OCc1ccco1`, the outcome was inactive.
Same read-out and setting: to `CC(C)(C)C(=O)CCc1ccc(Cl)cc1` belongs “inactive”; to `NC(=O)OCC(COC(N)=O)c1ccccc1`, “inactive”; to `COC(=O)/C=C\C(=O)O`, “inactive”.
In the case of `C1=Cc2ccccc2C1`, the compound was called inactive.
Regarding `CCCCC/C=C\C/C=C\CCCCCCCC(=O)OC`, the AC50 was 73.3 µM (active).
For `O=C1CCC(=O)N1Cl`, the outcome was inactive.
`C=C(C)[C@H]1CC=C(C)CC1`: the compound was classed as inactive.
The same measure, in the same setting: for `N[C@H]1C(O)O[C@H](CO)[C@H](O)[C@@H]1O` (stereo partly drawn) the value was “inactive”.
